The results in this text go back to ChEMBL document CHEMBL3433997, “St. Jude Leishmania screening dataset” (2016).

Format in all cases: functional
The target of test [1] is Solute carrier family 2, facilitated glucose transporter member 1 (Homo sapiens) (UniProt P11166). Kind of test: ST_JUDE_LEISH: Cytotoxicity at 2uM final concentration against transgenic Leishmania Mexicana promastigotes LmGLUT1 that are glucose transport deficient and complemented with the human glucose transporter GLUT1. Activity is measured by DNA content using SYBR green in vitro.

Test [2] has as its target Hexose transporter 1 (Plasmodium falciparum) (UniProt O97467). Kind of test: ST_JUDE_LEISH: Cytotoxicity at 2uM final concentration against transgenic Leishmania Mexicana promastigotes LmPfHT that are glucose transport deficient and complemented with the Plasmodium falciparum hexose transporter. Activity is measured by DNA content using SYBR green in vitro.
Test [3] addresses Glucose transporter (Leishmania mexicana) (UniProt O61059). Put plainly: ST_JUDE_LEISH: Cytotoxicity at 2uM final concentration against transgenic Leishmania Mexicana promastigotes LmGT2 that are glucose transport deficient and complemented with the L. Mexicana glucose transporter 2. Activity is measured by DNA content using SYBR green in vitro.

Each structure is given as a SMILES string.

Solute carrier family 2, facilitated glucose transporter member 1 (Homo sapiens), sequence (P11166 whole entry): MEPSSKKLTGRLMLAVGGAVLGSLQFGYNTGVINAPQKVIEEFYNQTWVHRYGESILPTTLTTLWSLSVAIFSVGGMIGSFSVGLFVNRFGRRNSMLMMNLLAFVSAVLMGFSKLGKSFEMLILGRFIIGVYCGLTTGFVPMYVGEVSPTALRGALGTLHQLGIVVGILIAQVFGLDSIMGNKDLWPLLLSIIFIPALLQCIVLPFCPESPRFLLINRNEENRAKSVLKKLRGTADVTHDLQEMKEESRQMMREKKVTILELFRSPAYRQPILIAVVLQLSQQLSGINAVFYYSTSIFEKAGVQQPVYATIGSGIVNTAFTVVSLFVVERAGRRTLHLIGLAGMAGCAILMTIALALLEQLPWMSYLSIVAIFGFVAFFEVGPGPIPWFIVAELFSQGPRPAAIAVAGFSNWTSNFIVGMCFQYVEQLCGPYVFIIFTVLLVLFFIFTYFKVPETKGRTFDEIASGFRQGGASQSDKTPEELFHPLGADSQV

Regarding `CCOC(=O)c1ccc(NC(=O)NC2CCN(CCCCCNC(=O)/C=C/c3ccc(Cl)c(Cl)c3)C2)cc1` (centres undefined), the inhibition – broadly, the change of the read-out against control, counted positive when it falls – came out at 2.05% in test [1], 0% in test [2] and 0.92% in test [3].
The matching figures for `O=C(Nc1cc(Oc2ccc(O)cc2)cc([N+](=O)[O-])c1)c1cc(-c2ccc(F)cc2)no1`: 2.24%, -1.36% and 1.6%.
As to `CCNc1cc(C(=O)N[C@@H](Cc2ccccc2)[C@H](O)CNCc2cccc(OC)c2)c(OC)c(N2CCCCS2(=O)=O)c1`, the inhibition in test [1] is 1.6%; in test [2], 2.79%; in test [3], 2.16%.
For the compound `CNCCNCc1ccc(-c2ccc(-c3nc4cccc(C)c4[nH]3)cc2)cc1`, the inhibition was found to be 5.52% in test [1], 4.65% in test [2] and 4.77% in test [3].
Regarding `O=C(/C=C/c1ccc(Cl)c(Cl)c1)NCCCCCN1CCC(NC(=O)Nc2cc(F)cc(F)c2)CC1`, the figures for the inhibition in test [1], in test [2] and in test [3] were -0.2%, 1.46% and 4.15%, respectively.
For the compound `CC1CN(c2ncc(-c3ccc(CNC4Cc5ccccc5C4)cc3)cn2)CC(C)N1` (centres undefined), the inhibition in test [1] is 2.69%; in test [2], 2.64%; in test [3] it was 0.64%.
The matching figures for `COc1ccc(C(=O)CCC(=O)N(Cc2ccc(-c3ccc(CNCc4cccnc4)cn3)cc2)C2CCN(Cc3ccccc3)CC2)cc1F`: 3.47%, 1.26% and 3.53%.
With `O=C(Cn1c2ccccc2c(=O)c2ccc(Cl)cc21)Nc1ccc(C(F)(F)F)cc1`, the inhibition is -0.52% in test [1], -1.32% in test [2] and -1.59% in test [3].
Take `CCOc1cc(C)ccc1NC1CCN(CCCCNC(=O)c2ccc(NC(=O)c3ccc(Cl)cc3)cc2)CC1`: the inhibition in test [1] is -0.53%; in test [2], 1.56%; in test [3], 1.89%.
On to `O=C(Nc1cccc(-c2nn3ccccc3c2-c2ccnc(Nc3cccc(C(F)(F)F)c3)n2)c1)c1c(F)cccc1F`, for which the inhibition was found to be 0.32% in test [1], 1.06% in test [2] and 0.07% in test [3].
As to `CCCCOc1c(CNCCCCCCNCc2ccc3ccccc3c2OCCCC)ccc2ccccc12`, the figures for the inhibition in test [1], in test [2] and in test [3] were 99.5%, 49.1% and 85.2%, respectively.
Take `c1cc(CNCCc2ccncc2)cc(-c2csc(-c3nc4ccccc4[nH]3)c2)c1`: the inhibition in test [1] was 0.51%; in test [2] it was -1.59%; in test [3] it was 1.05%.
The corresponding values for `CCN(CC1CCN(CC2(O)CCOCC2)CC1)c1cc(C)nc(Nc2ccc(Cl)cc2)n1` are -1.01%, 0.27% and -0.02%.
`COc1cc2nc(N3CCN(C(=O)c4c(Cl)nsc4-c4ccccc4Cl)CC3)nc(N)c2cc1OC`: the inhibition in test [1] was found to be 10.5%; in test [2], 8.35%; in test [3] it was 5.08%.
Regarding `O=S1(=O)NC2(CCN(CCc3ccc(Cl)cc3)CC2)Nc2cc(F)cc(F)c21`, the inhibition in test [1] amounted to 7.66%; in test [2], 8.79%; in test [3], 7.55%.
Regarding `COc1cccc(-c2nn(C)c3sc(C(=O)Nc4cccnc4)cc23)c1`, the figures for the inhibition in test [1], in test [2] and in test [3] were 0.24%, -1.97% and -0.35%, respectively.
In the case of `O=c1cc(NCCCNC(CNCCc2ccccc2)c2cc(Br)cc(Br)c2)[nH]c2ccccc12` (centres undefined), the inhibition in test [1] stood at 2.57%; in test [2], 3.4%; in test [3], 2.67%.
`CC1CN(c2cnn(Cc3cccc(NC(=O)Nc4cccc(C(F)(F)F)c4)c3)c(=O)c2Cl)CC(C)N1` (centres undefined): the values for the inhibition in test [1], in test [2] and in test [3] were 10.7%, 8.17% and 7.73%, respectively.
